Out of some 4,800 compounds screened, about 410 (8.5%) showed an effect of 50% or more. The full list was thinned out, with strong results kept by preference.

The subject of this assay is Plasmodium falciparum. Description: Confirmatory screen in NF54 pLDH assay, in single point, at 2uM, 72h. The class given is functional, Erythrocyte. To be noted: timepoint 72 hour.
Turning to `O=C(CNC(=O)COc1ccccc1)NCC1(O)CCCCCC1`, the “% Inhibition” value is recorded as 6%.

As for `COc1ccccc1C(=O)NC1=NN2C(=NC(c3ccc(Cl)cc3)=C[C@H]2c2ccc(Cl)cc2)N1`, the “% Inhibition” value amounted to 92%.

For `Cc1cc(NCc2noc(-c3ccsc3)n2)ccc1C(N)=O`, the “% Inhibition” value is on record as 5%.

On to `COc1ccc(-[n+]2c(-c3ccc(-c4ccccc4)cc3)cn3c2COCC3)cc1`, for which the “% Inhibition” value is reported as 60%.

As for `COc1ccc(CNc2nc(-c3nnc(-c4ccccc4)o3)nc3ccccc23)cc1`, the “% Inhibition” value was -3%.

Take `COc1ccc(-c2cc(C(=O)NC3CCN(C(C)C)CC3)c3ccccc3n2)cc1OC`: the “% Inhibition” value is given as -18%.

As to `Cc1cc(N2CC(OCc3ccccc3)C2)nc(Nc2cccc(O)c2)n1`, the “% Inhibition” value came to 96%.

In the case of `CCOc1ccc(NC(=O)c2cn3nc(-c4ccc(OCC)cc4)cc3nc2C2CCN(C(=O)OC(C)(C)C)CC2)cc1`, the “% Inhibition” value worked out at 16%.

For `COc1ccc(CC(=O)NCc2nnc3n2CCC3)cc1`, the “% Inhibition” value amounted to 9%.

Turning to `COc1cccc(CNCCCn2ccnc2)c1OCc1ccc(F)cc1`, the “% Inhibition” value amounted to 10%.

Turning to `CC(C)CCO[C@@H](C)C(=O)NC1CCN(CC(=O)NC(C)C)CC1`, the “% Inhibition” value turned out to be 5%.

`C#CCn1ccc(O)c(Cc2ccccc2)c1=O`: the “% Inhibition” value was 14%.

For the molecule `Cc1ccc(NCc2ccc(OCc3cccc4ccccc34)c(Br)c2)cc1`, the “% Inhibition” value is recorded as 11%.

Take `O=S1(=O)N=C(n2ccnc2)c2ccccc21`: the “% Inhibition” value stood at -17%.

Take `COc1cccc(NC(=O)Nc2ccc3c(c2)NC(=O)C(C)(C)O3)c1`: the “% Inhibition” value came to -4%.

Regarding `O=C(NCc1ccco1)c1ccc2c(c1)OCO2`, the “% Inhibition” value is listed as -7%.

`Cc1nn(Cn2nc(-c3ccc(F)cc3)c(Br)c2-c2ccc(F)cc2)c(C)c1Cl`: the “% Inhibition” value was 6%.

`C[C@@H]1CN(CCN(C)C(=O)Nc2nc(C3CC3)cs2)C[C@H](C)O1`: the “% Inhibition” value came to 9%.

With `CC(C)CC[C@@H](CCNC1CCN(C)CC1)c1ccc(Cl)cc1`, the “% Inhibition” value came to 83%.

In the case of `C[C@H](C(=O)Nc1nccn2ccnc12)c1ccccc1`, the “% Inhibition” value came out at 3%.

Take `Cc1cc(CN(C)Cc2nccn2C)ccc1N1CCCCC1`: the “% Inhibition” value was 1%.

`Cc1cc(-c2ccccc2)c(C#N)c(=O)n1C(=O)c1ccc(C#N)cc1`: the “% Inhibition” value is recorded as 11%.

In the case of `COc1cccc(-c2nc(C)c(C(=O)Nc3nc(C(C)C)n[nH]3)s2)c1`, the “% Inhibition” value was found to be 10%.

For `CCN(CC(=O)Nc1ccc2c(c1)OCCO2)C(=O)CCc1c(C)noc1Cl`, the “% Inhibition” value is reported as 5%.

`Cc1cc2nc(C)c(=O)n(Cc3ccc(C(=O)N4CCC(Cc5ccccc5)CC4)cc3)c2cc1C`: the “% Inhibition” value is 12%.

On to `O=C1C[C@H](c2cccnc2)c2cnn(C3CCCC3)c2N1`, for which the “% Inhibition” value is reported as 16%.

Consider `CC(NS(C)(=O)=O)C(=O)N1CCC(F)(c2cc(F)cc(F)c2)C1` (configuration not stated), for which the “% Inhibition” value was found to be 12%.

One may read the % Inhibition as the relative decrease from the control value, in per cent.

The values are drawn from ChEMBL document CHEMBL4888484, “Replenishing the malaria drug discovery pipeline: Screening and hit evaluation of the MMV Hit Generation Library 1 (HGL1) against asexual blood stage Plasmodium falciparum ,using a nano luciferase reporter read-out” (2022).
